# Test results published in PubChem BioAssay AID1851 (National Center for Advancing Translational Sciences (NCATS), 2009).
# About 5,700 (36%) of roughly 16,000 compounds were called active. Inconclusive results (about 24%) are left out. Some of the results follow. Unmarked numbers belong to inactive results. Calls follow the shape of the dose curve; as a rule, active = well fitted curve in the direction sought with a large enough effect; inconclusive = small, poorly fitted or top-dose-only effect, or effect the other way; inactive = no such curve, though single readings can be large or run the other way.
# Target: Cytochrome P450 1A2 (Homo sapiens) (UniProt P05177)
# Test: Cytochrome panel assay with activity outcomes
# Details: recombinant CYP, pro-luciferin dealkylation, luminescence, p450-cyp1a2; series mostly up to 57.1 µM; activity, negative = inhibition: at the top concentration
# % is scaled to controls: 0 for no effect and ±100 for the full control effect.
# Chain of Cytochrome P450 1A2 (Homo sapiens) (P05177 whole entry, looked up): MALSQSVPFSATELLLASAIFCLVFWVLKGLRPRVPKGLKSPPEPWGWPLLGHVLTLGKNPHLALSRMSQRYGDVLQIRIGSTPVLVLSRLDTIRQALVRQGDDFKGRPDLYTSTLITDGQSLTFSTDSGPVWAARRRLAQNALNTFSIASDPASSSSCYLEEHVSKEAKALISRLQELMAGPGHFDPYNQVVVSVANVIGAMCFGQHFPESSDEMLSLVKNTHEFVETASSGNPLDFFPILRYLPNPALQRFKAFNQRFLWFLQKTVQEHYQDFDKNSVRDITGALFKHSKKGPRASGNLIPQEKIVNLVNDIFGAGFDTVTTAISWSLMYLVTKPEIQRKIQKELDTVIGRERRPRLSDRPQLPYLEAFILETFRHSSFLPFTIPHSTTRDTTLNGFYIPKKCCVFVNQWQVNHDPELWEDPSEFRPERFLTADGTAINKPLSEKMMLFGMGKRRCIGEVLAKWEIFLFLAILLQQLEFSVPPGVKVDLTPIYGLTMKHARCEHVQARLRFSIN
SMILES,"activity, negative = inhibition",AC50
CCCn1c(C)c(C(=O)c2cccc3ccccc23)c2ccccc21,–,2 µM (active)
CCOC(=O)N(c1ccccc1)P1(=S)OCCO1,–,20 µM (active)
O=C(Oc1ccccc1)N1CCC2(CCN(Cc3nccs3)CC2)CC1,–,inactive
CCCC(=O)Nc1ccc(N2CCN(CC)CC2)c(Cl)c1,-11.9%,–
CCCCc1nc2ccccc2c(=O)n1-c1ccc(Cl)cc1[N+](=O)[O-],-25.1%,–
O=C(O)CNC(=O)[C@@H](CS)Cc1ccccc1,-4.85% [at 25.6 µM],–
Cc1ncsc1CCCl,–,31.6 µM (active)
NS(=O)(=O)C[C-]1C=C[CH]([Sb-]([Cl])([Cl])([Cl])([Cl])[Cl])C=C1.c1ccncc1 (configuration not stated),-15.1% [at 11.4 µM],–
c1ccc2cc(CC3=NCCN3)ccc2c1,2.54%,–
COc1ccccc1CC1C(=O)C2CCN1CC2 (configuration not stated),-5.49%,–
c1cc(CN2CCC3(CCNCC3)CC2)ccn1,-15.3%,–
CC(=O)OCC(=O)[C@@H]1CC[C@H]2[C@H]3CC[C@H]4C[C@@H](O)CC[C@]4(C)[C@@H]3C(=O)C[C@@]12C,-3.59% [at 25.6 µM],–
COc1ccc(C(=O)O[C@H]2CC[C@@]3(C)[C@H]4CC[C@H]5[C@]3(C[C@]3(O)[C@H]6CN7C[C@H](C)CC[C@H]7[C@](C)(O)[C@]6(O)[C@H](O)C[C@]53O)O[C@]24O)cc1OC,-20.9% [at 2.29 µM],–
C[C@@H]1O[C@H](C[N+](C)(C)C)CS1,0.254%,–
COC(=O)c1[nH]c2ccc(Br)cc2c1NC(=O)Oc1ccccc1,–,0.0631 µM (active)
CC(C)CN1CCC2(CC1)CCN(S(C)(=O)=O)CC2,–,inactive
CC[N+](CC)(CC)CCOc1cccc(OCC[N+](CC)(CC)CC)c1OCC[N+](CC)(CC)CC,-0.0726% [at 25.6 µM],–
OC1(c2ccc(F)cc2)CCNC1 (configuration not stated),-3.59%,–
Clc1ccc([C@@H]2C[C@H]3CC[C@@H]2N3)cn1,-20.5%,–

SMILES,"activity, negative = inhibition",AC50
O=C1NC(=O)N(CCNc2ncc(C(F)(F)F)cc2Cl)C(=O)C1/C=N/OCc1c(F)cccc1Cl (configuration not stated),-2.55%,–
CC(C)CCC[C@@H](C)[C@@H]1CC[C@@H]2[C@H]3CC[C@H]4C[C@@H](N)CC[C@@]4(C)[C@@H]3CC[C@]21C,3.33% [at 11.4 µM],–
CCN1C[C@@]2(COC)CC[C@H](O)[C@@]34[C@@H]2C[C@@H]([C@@H]13)[C@]1(O)C[C@@H](OC)C2C[C@H]4[C@H]1[C@H]2OC(C)=O,-7.59% [at 25.6 µM],–
CCN1C[C@]2(C)CC[C@H](O)[C@@]34[C@@H]5CC6[C@@H](OC)C[C@@](O)([C@@H]5[C@@H]6O)[C@H](C[C@@H]23)[C@H]14,-7.34% [at 25.6 µM],–
O=C1C2CCN(CC2)C1(CO)CO,-15.4% [at 11.4 µM],–
C[C@@]12CC[C@H]3[C@@H](CC=C4C[C@H](OS(=O)(=O)O)CC[C@]43C)[C@H]1CCC2=O,-3.53%,–
CCOC(=O)C1Cc2c([nH]c3ccccc23)CN1 (configuration not stated),–,5.01 µM (active)
CC(C)(C)CC(=O)NC(=S)Nc1ccccc1C(F)(F)F,–,11.2 µM (active)
CCCCCCCC/C=C\CCCCCCCC(N)=O,–,6.31 µM (active)
CCCCn1c(O)c(C(CC)=NCc2ccc(F)cc2)c(=O)[nH]c1=O,–,8.91 µM (active)
NC(N)=NCCN=C(N)N,-17.5% [at 11.4 µM],–
CP(=O)(O)C1=CCNCC1,5.68%,–
O=C(NC1CCCCC1)NC1CC2CCC(C1)N2Cc1nnnn1Cc1ccc2c(c1)OCO2 (configuration not stated),-28.4%,–
O=C(O)[C@H]1[C@H](C(=O)O)[C@H]2CC[C@@H]1O2,2.38%,–
CC(=O)OC1=CC2=CC[C@H]3[C@H]4CCC(=O)[C@@]4(C)CC(=O)[C@]3(S)[C@]2(C)CC1,-9.43% [at 2.29 µM],–
CCN1C[C@@]2(COC)CC[C@H](OC)[C@]34[C@@H]1[C@]1(OCO[C@@]15C[C@@H](OC)C1C[C@H]3[C@H]5[C@@H]1OC)[C@H](O)[C@@H]24,0.342% [at 25.6 µM],–
CC(C)[N+](C)(CCC(C(N)=O)(c1ccccc1)c1ccccc1)C(C)C,–,inactive
CC1(C)[C@@H]2CC[C@]1(C)CN(CCC[N+](C)(C)C)C2,-6.81% [at 2.29 µM],–
O=c1oc(Cl)c(Cl)c2ccccc12,–,1 µM (active)

SMILES,"activity, negative = inhibition",AC50
CNCCc1c[nH]c2ccc(O)cc12,-22.8%,–
O=[As](O)(O)c1ccc(N=Nc2ccc([As](=O)(O)O)cc2)cc1,-13.9% [at 11.4 µM],–
CN1C2CCC1CC(OC(=O)c1ccc(Cl)cc1)C2 (configuration not stated),3.37%,–
CCCCn1c(N)c(C(=O)NCc2cccs2)c2nc3ccccc3nc21,–,2.82 µM (active)
COc1cc(OC)c(/C=C2/C(=O)Nc3ccccc32)c(OC)c1,–,0.501 µM (active)
N#Cc1ccc(CN2CCCC3(CCN(C(=O)Oc4ccccc4)CC3)C2)cc1,-6.6%,–
COc1ccc(C(=O)NC2CC3CCCC(C2)N3CC(C)C)cc1OC (configuration not stated),-14%,–
N[C@H](Cn1ccc(=O)[nH]c1=O)C(=O)O,-3.21%,–
C[C@@]12CCC(=O)C=C1C=C[C@H]1[C@H]3CC[C@](O)(CCC(=O)O)[C@]3(C)CC[C@@H]12,-8.24% [at 25.6 µM],–
CCC1=C(C[C@H]2NCCc3cc(OC)c(OC)cc32)C[C@H]2c3ccccc3CCN2C1,-6.07% [at 11.4 µM],–
CN1C(=O)C(C2c3ccccc3C(=O)N2Cc2ccc([N+](=O)[O-])cc2)C(=O)N(C)C1=O (configuration not stated),-15.7%,–
CCCCN1C(=O)C(C2c3ccccc3C(=O)N2Cc2ccccc2)C(=O)NC1=S (configuration not stated),–,12.6 µM (active)
O=C1CCCN1CC#CCN1CCCC1,2.85%,–
COCCCN1CCN(c2nnc3n2-c2sc(Br)cc2C(c2ccccc2Cl)=NC3)CC1,0.0974%,–
CCC1(CCSC(=N)N)C(=O)NC(=O)NC1=O,-10.9% [at 2.29 µM],–
C[C@@]12CC[C@@H]3[C@H](CCC4=CC(=O)CC[C@]43C)[C@@H]1CC[C@@H]2C(=O)COS(=O)(=O)c1ccc(Br)cc1,-3.63% [at 11.4 µM],–
CCc1ccccc1NC(=S)NC1CC2CCC(C1)N2Cc1ccco1 (configuration not stated),6.19%,–
CC[C@@H]1CN2CCc3cc(OC)c(OC)cc3[C@H]2C[C@@H]1C[C@@H]1NCCc2cc(OC)c(OC)cc21,-2.31%,–
N[C@@H](Cc1ccccc1)P(=O)(O)O,-13.6% [at 11.4 µM],–
